# Values quoted from earlier work in PubChem BioAssay AID977611.
# Structures can show the parent of a compound that is named as a salt. The campaign covered roughly 3,900 compounds. About 3,900 (100%) were called active. Cut-off not given; nearly all actives show Kd up to about 4200 µM. So high a share suggests a set chosen from earlier hits. The list shows a part of the results. Bridge positions count the residues as written; N and C are the ends. Where a SMILES comes first, the peptide text is derived from it. Residues, ends and D or L forms follow the SMILES beside them. Peptide text beside a SMILES is read from it. [ ]: non-standard residue; d: D form. * marks the point of attachment. Orn(CH(NH2)2) = NC(N)NCCC[C@H](N)C(=O)O; Tfa = O=C(C(F)(F)F)*
# Experiment: PubChem AID 977611
# Conditions: PDB protein-ligand complexes, literature Kd
molecule,measurement,setting,value
NC(=NCC[C@H](N)C(=O)O)NO,Kd,"protein: Arginase, PDB entry 4q3u",0.36 µM (active)
CC[C@H](C)[C@H](NC(=O)[C@@H](NC(=O)[C@@H](NC(=O)[C@H](CCCCN)NC(=O)[C@H](CC(=O)O)NC(=O)[C@@H](N)C(C)C)C(C)C)C(C)C)C(=O)N[C@@H](CC(N)=O)C(=O)N1CCC[C@H]1C(=O)N[C@@H](Cc1ccc(O)cc1)C(=O)N[C@@H](Cc1ccccc1)C(=O)NCC(=O)O (H-VDKVVINPYFG-OH),Kd,"protein: Malcavernin CCM2 PTB domain, PDB entry 4wj7",13 µM (active)
CC[C@H](C)[C@H](NC(=O)[C@@H](NC(=O)[C@H](Cc1ccc(O)cc1)NC(=O)[C@H](C)N)[C@@H](C)O)C(=O)N[C@@H](CS)C(=O)N[C@@H](C)C(=O)NCC(=O)N[C@H](C(=O)N[C@@H](CCC(N)=O)C(=O)N[C@H](C(=O)N[C@@H](CC(=O)O)C(=O)N1CCC[C@H]1C(=O)O)[C@@H](C)O)[C@@H](C)O (H-AYTICAGTQTDP-OH),Kd,"protein: Dynein light chain 1, cytoplasmic LC8, PDB entry 4qh7",1.14 µM (active)
CC[C@H](C)[C@H](NC(=O)[C@H](CC(N)=O)NC(=O)[C@@H](N)Cc1ccccc1)C(=O)N[C@H](C(=O)NCC(=O)N[C@H](C(=O)N[C@H](C(=O)N[C@@H](Cc1ccc(O)cc1)C(=O)N1CCC[C@H]1C(=O)O)[C@@H](C)O)[C@@H](C)O)C(C)C (H-FNIVGTTYP-OH),Kd,"protein: Gephyrin GephE, PDB entry 4tk2",190 µM (active)
H-FNIVGTTYPC-OH,Kd,"protein: Gephyrin GephE, PDB entry 4u90",0.288 µM (active)
CC[C@H](C)[C@H](NC(=O)[C@H](CO)NC(=O)[C@@H](N)Cc1ccccc1)C(=O)N[C@H](C(=O)NCC(=O)N[C@H](C(=O)N[C@@H](CC(C)C)C(=O)N[C@@H](Cc1ccc(O)cc1)C(=O)N1CCC[C@H]1C(=O)O)[C@@H](C)O)C(C)C (H-FSIVGTLYP-OH),Kd,"protein: Gephyrin GephE, PDB entry 4tk3",8 µM (active)
same,Kd,"protein: Gephyrin GephE, PDB entry 4tk4",8 µM (active)
CC[C@H](C)[C@H](NC(=O)[C@H](CC(N)=O)NC(=O)[C@@H](N)Cc1ccccc1)C(=O)N[C@H](C(=O)NCC(=O)N[C@H](C(=O)N[C@H](C(=O)N[C@@H](Cc1ccc(O)cc1)C(=O)N1CCC[C@H]1C(=O)N[C@H](C(=O)N[C@@H](CC(N)=O)C(=O)O)[C@@H](C)CC)[C@@H](C)O)[C@@H](C)O)C(C)C (H-FNIVGTTYPIN-OH),Kd,"protein: Gephyrin GephE, PDB entry 4tk1",190 µM (active)
NC(N)=NCCC[C@@H](C(=O)O)N1[C@H](O)CC[C@@H]1C(=O)O,Kd,"protein: Nopaline-binding periplasmic protein NocT WT, PDB entry 4pow",0.5 µM (active)
NC(N)=NCCC[C@@H](C(=O)O)N1[C@@H](C(=O)O)CC[C@@H]1O,Kd,"protein: Nopaline-binding periplasmic protein NocT-M117N, PDB entry 4pp0",39.9 µM (active)
C[N+](C)(C)CCO[P+](O)(O)O,Kd,"protein: Ficolin-2, PDB entry 4nyt",4100 µM (active)
CC(O)C1C(=O)[C@H]2[C@@H]3c4c[nH]c5cccc(c45)C[C@@H]3C(C)(C)N2C1=O (stereo not given in full),Kd,"protein: Sarcoplasmic/endoplasmic reticulum calcium ATPase 1, PDB entry 2EAS",0.007 µM (active)
CC(=O)N[C@H]1[C@H](O[C@H]2[C@H](O)[C@@H](O)CN[C@@H]2CO)O[C@H](CO)[C@@H](O[C@@H]2O[C@H](CO)[C@@H](O)[C@H](O)[C@H]2NC(C)=O)[C@@H]1O,Kd,"protein: Lysozyme C, PDB entry 4hpi",14.2 µM (active)
CC(=O)N[C@H]1[C@H](O[C@H]2[C@H](O)[C@@H](O)CN[C@@H]2CO)O[C@H](CO)[C@@H](O[C@@H]2O[C@H](CO)[C@@H](O[C@@H]3O[C@H](CO)[C@@H](O)[C@H](O)[C@H]3NC(C)=O)[C@H](O)[C@H]2NC(C)=O)[C@@H]1O,Kd,"protein: Lysozyme C, PDB entry 4hp0",0.76 µM (active)
CO[C@H]1O[C@H](CO)[C@@H](O)[C@H](O)[C@@H]1S[C@H]1O[C@H](CO)[C@@H](O)[C@H](O)[C@@H]1O,Kd,"protein: MANNOSYL-OLIGOSACCHARIDE 1,2-ALPHA-MANNOSIDASE, PDB entry 4ayp",0.755 µM (active)
O[C@@H]1[C@H](O)[C@@H](CO[P+](O)(O)O)O[C@@H]1O,Kd,"protein: Transcriptional regulator LsrR, PDB entry 4l5j",1000 µM (active)
same,Kd,"protein: Transcriptional regulator LsrR, PDB entry 4l51",995 µM (active)
OC[C@H]1O[C@@H](O)[C@H](O)[C@@H](O)[C@@H]1S[C@@H]1O[C@@H](CO[P+](O)(O)O)[C@@H](O)[C@H](O)[C@H]1O,Kd,"protein: 6-phospho-beta-glucosidase, PDB entry 4ipn",409 µM (active)
O=C1OC[C@@H](O[C@@H]2OC[C@@H](O[C@@H]3OC[C@@H](O)[C@H](O)[C@H]3O)[C@H](O)[C@H]2O)[C@H](O)[C@H]1O,Kd,"protein: Selenomethionine XBP1, PDB entry 4g68",0.012 µM (active)
CC(C)[C@@H]1NC(=O)[C@H](Cc2c[nH]cn2)NC(=O)[C@H](Cc2ccc(O)cc2)NC(=O)[C@H]([C@@H](C)O)NC(=O)[C@H](Cc2c[nH]cn2)NC(=O)[C@H](Cc2ccc(O)cc2)NC(=O)CSC[C@@H](C(N)=O)NC(=O)[C@H](Cc2ccc(O)cc2)NC(=O)[C@H](Cc2ccc(O)cc2)NC(=O)[C@H](CC(N)=O)NC(=O)[C@H]([C@@H](C)O)NC(=O)[C@H](CCCN=C(N)N)NC(=O)[C@H](CCCN=C(N)N)NC(=O)[C@H](CCCCNC(=O)C(F)(F)F)NC1=O ({CH2CO}-YHTYHVK(Tfa)RRTNYYC-NH2; thioether N-14),Kd,"protein: NAD-dependent protein deacetylase sirtuin-2, SIRT2, PDB entry 4l3o",1 µM (active)
Cc1noc(C)c1-c1ccc(-c2[nH]c3cncc[n+]3c2NC(C)(C)C)cc1,Kd,"protein: Bromodomain-containing protein 4 BRD4, PDB entry 4wiv",0.55 µM (active)
CC(C)[C@H](N)C(=O)N[C@@H](CCC(=O)O)C(=O)N[C@@H](CCC(N)=O)C(=O)N[C@@H](Cc1cnc[nH]1)C(=O)N[C@@H](Cc1cnc[nH]1)C(=O)N[C@@H](CCCNC(N)N)C(=O)N[C@@H](CCCNC(N)N)C(=O)N[C@H](C(=O)N[C@@H](CC(=O)O)C(=O)N[C@@H](CC(N)=O)C(=O)N[C@@H](CC(=O)O)C(=O)O)[C@@H](C)O (H-VEQHH[Orn(CH(NH2)2)][Orn(CH(NH2)2)]TDND-OH),Kd,"protein: 13F6-1-2 Fab fragment heavy chain, PDB entry 2qhr",0.041 µM (active)
CC[C@H](C)[C@H](NC(=O)[C@H](CCC(=O)O)NC(=O)[C@H](Cc1cnc[nH]1)NC(=O)[C@@H](NC(=O)[C@@H](NC(=O)[C@H](CO)NC(C)=O)[C@@H](C)O)C(C)C)C(=O)N[C@@H](CC(C)C)C(=O)N[C@@H](CO)C(=O)N[C@@H](CCCCN)C(=O)N[C@@H](CC(C)C)C(=O)N[C@@H](CO)C(=O)O (Ac-STVHEILSKLS-OH),Kd,"protein: S100A10, PDB entry 1bt6",2 µM (active)
CC(=O)N[C@@H](CO)C(=O)N[C@@H](Cc1cnc[nH]1)C(=O)N[C@H](C(=O)N[C@@H](C)C(=O)N[C@H](C(=O)N[C@@H](CCC(=O)O)C(=O)N[C@@H](CC(N)=O)C(=O)N[C@@H](C)C(=O)N[C@@H](CC(C)C)C(=O)O)C(C)C)C(C)C,Kd,"protein: HLA class I histocompatibility antigen, B-39 alpha chain, PDB entry 4o2c",0.01 µM (active)
CC(=O)N[C@@H](Cc1ccccc1)C(=O)N[C@@H](Cc1cnc[nH]1)C(=O)N[C@H](C(=O)N[C@@H](C)C(N)=O)[C@@H](C)O (Ac-FHTA-NH2),Kd,"protein: DNA REPAIR AND RECOMBINATION PROTEIN RADA, PDB entry 4b3b",250 µM (active)
